# Source: PubChem BioAssay (NCATS)
# A number with no mark means an inactive call. Inconclusive results are not listed. A call without a number means that no potency is given here. Active and inactive are the calls of the source. Unless noted, calls come from the whole dose curve; as a rule, active = well fitted curve in the direction sought with a large enough effect; inconclusive = small, poorly fitted or top-dose-only effect, or another doubt; inactive = no such curve, though single readings can be large; an effect the other way counts as inactive or inconclusive.
# Columns and labels:
# [1] = Cell Viability - BJ (AID 421; calls by dose curve;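 note: potency is the fitted concentration of half-maximal effect; cells exposed to compound for 40 hours at 37 °C before readout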); details: BJ fibroblast viability, qHTS
# Method in brief: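 Cytotoxicity in human BJ foreskin fibroblasts is scored as loss of cellular ATP after a 40-hour exposure, measured by luciferase luminescence. Controls are DMSO and 100 uM tamoxifen.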
# [2] = Cell Viability - Jurkat (AID 426;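 active = dose-dependent loss of cell ATP signal giving a full or clear fitted curve, ranked by lower potency value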; note: potency is the fitted concentration of half-maximal effect); details: qHTS
# Method in brief: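 Jurkat (Clone E6-1) cells, 5000/well in complete medium, exposed to compounds for 40 hr at 37C; intracellular ATP measured by CellTiter-Glo luminescence after 20 min at room temperature. AC50 from Hill fits.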
# [3] = Cell Viability - HepG2 (AID 433; calls by dose curve;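 note: potency is the fitted concentration of half-maximal effect; potency for ATP loss meaning cytotoxicity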); details: qHTS
# Method in brief: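 Cytotoxicity read as ATP loss (CellTiter-Glo luminescence) after 40 hr compound exposure of HepG2, 1500 cells/well, 37 °C. AC50 by Hill equation; 0% set by DMSO, 100% inhibition by 100 uM tamoxifen.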
# [4] = biological target: Mitogen-activated protein kinase 10 (Mus musculus) (UniProt Q61831); assay: JNK3 AlphaScreen Assay (AID 530; active = well fitted curve in either direction with a large enough effect, not every such curve was filed as active;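 note: kinase came from lysate of stimulated human HepG2 cells; signal reports phosphorylation of biotinylated GST-cJun 1-79 at Ser73 with 10 µM ATP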)
# Method in brief: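 Inhibitors reduce antibody binding to phosphorylated biotin-cJun, lowering AlphaScreen luminescence. Lysates from HepG2 cells pre-activated by IL-1beta plus TNF-alpha supplied JNK3; compounds were titrated.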
# [5] = Cell Viability - N2a (AID 540); details: N2a mouse neuroblastoma cell viability; at 92.2 µM (top of the series); note: nearly all actives have a fitted effect of over 45% in size
# Method in brief: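 Mouse neuroblastoma N2a cells, 1500/well, exposed to compounds 40 h at 37 °C in complete medium. Viability measured as cellular ATP by CellTiter-Glo luminescence; AC50 from Hill fits of concentration-response.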
# [6] = Cell Viability - HUV-EC-C (AID 542); note: nearly all actives have a fitted effect of over 35% in size
# Method in brief: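 HUV-EC-C human vascular endothelial cells, 1000/well, exposed to compound for 40 hr at 37 °C in complete medium. Intracellular ATP was read by CellTiter-Glo luminescence. AC50 came from Hill-equation fits of concentration-response data.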
# [7] = Cell Viability - Mesenchymal (AID 546);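 note: cells exposed to compound for 40 hours before reading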
# Method in brief: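 Normal human renal glomerulus-derived kidney mesenchymal cells, 1000 per well in complete medium, were treated with compounds for 40 hr at 37 °C. Viability was read as intracellular ATP by CellTiter-Glo luminescence; AC50 values came from Hill-equation fits of qHTS concentration-response data.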
# [8] = Cellular Toxicity (caspase-3) HepG2 (AID 654);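 note: cells exposed to compound for 16 hours before reading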
# Method in brief: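 HepG2 cells (1500/well) were treated 16 h at 37 °C in complete medium, then caspase 3/7 activity was read by Caspase-Glo luminescence. Data were normalized to DMSO and 100 uM tamoxifen; AC50 came from Hill-equation fits of qHTS concentration-response.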
# [9] = Cellular Toxicity (caspase-3) HUV-EC-C (AID 656)
# Method in brief: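 Luminescent Caspase-Glo 3/7 readout after 16 h, 37 °C compound exposure of HUV-EC-C endothelial cells, 1000 per well, complete medium. AC50 derived by Hill fitting, with DMSO as baseline and 100 uM tamoxifen as full activation.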
# [10] = Cellular Toxicity (caspase-3) SHSY5Y (AID 657)
# Method in brief: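 Luminescent Caspase-Glo 3/7 read-out, 1 hr room temperature, follows 16 hours of compound treatment of SH-SY5Y cells at 37 °C. Normalization: DMSO basal, 10 uM staurosporine as 100%; AC50 values from Hill-equation concentration-response fits.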
# [11] = Cellular Toxicity (caspase-3) MRC-5 (AID 659)
# Method in brief: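 Luminescence from caspase-cleaved aminoluciferin substrate (Caspase-Glo 3/7, 1 hr RT) reports caspase 3/7 activity in MRC-5 lung fibroblasts after 16 hr compound exposure. Normalized to DMSO basal and 10 uM staurosporine as 100%; AC50 from Hill fits.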
# [12] = Cellular Toxicity (caspase-3) Mesangial (AID 660);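 note: cells exposed to compound for 16 h before the caspase read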
# Method in brief: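 Human renal glomerular mesangial cells, 1000/well, 5 h at 37 C before 16 h compound treatment. Caspase-Glo 3/7 luminescence after 20 min; normalized to DMSO and 100 uM tamoxifen, AC50 from Hill fit.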
# [13] = Cellular Toxicity (caspase-3) SK-N-SH (AID 661)
# Method in brief: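 Human SK-N-SH neuroblastoma cells, 1500/well, were exposed to compounds for 16 hours at 37 °C. Caspase-Glo 3/7 luminescence was normalized to DMSO (basal) and 10 uM staurosporine (100%), and AC50 came from a Hill fit.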
# [14] = Cellular Toxicity (caspase-3) H-4-II-E (AID 663);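 note: cells exposed to compound for 16 hr before readout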
# Method in brief: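 Luminescence from caspase-cleaved aminoluciferin substrate, read 20 min after reagent addition, reports caspase 3/7 activation in rat H-4-II-E cells after 16 hr compound exposure. Normalized to DMSO (basal) and 100 uM tamoxifen (100%); AC50 from Hill fits.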
# [15] = Cellular Toxicity (caspase-3) Hek293 (AID 664);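 note: cells exposed to compound for 16 h at 37 °C before readout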
# Method in brief: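 HEK293 cells in complete medium treated 16 h at 37 °C, then Caspase-Glo 3/7 luminescence read after 20 min at room temperature. Normalized to DMSO and 100 uM tamoxifen; AC50 from Hill fit of concentration-response.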
# [16] = Cellular Toxicity (caspase-3) N2a (AID 665);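 note: compound exposure lasted 16 h at 37 °C before readout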
# Method in brief: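 Mouse N2a neuroblastoma cells, 1500 per well, treated 16 h at 37 °C in complete medium; caspase-3/7 activity by Caspase-Glo luminescence after 1 h. Normalized to DMSO and 10 uM staurosporine; AC50 from Hill fits.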
# [17] = Cellular Toxicity (caspase-3) Renal Proximal Tubule (AID 667);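 note: cells exposed to compound for 16 hours at 37 °C before detection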
# Method in brief: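 Caspase 3/7 activation measured by luminescent aminoluciferin release in primary rat proximal tubule cells after 16 hr compound exposure at 37 °C. AC50 from Hill-fitted concentration-response, scaled between DMSO and 10 uM staurosporine.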
# [18] = Confirmation and Secondary Assay for Modulators of Hemoglobin Beta Chain Splicing at IVS2 654 locus (AID 910);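 note: per-well total GFP intensity by laser scanning cytometry after 2-day treatment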
# Method in brief: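 HeLa cells stably carrying EGFP interrupted by mutant beta-globin IVS2-654 intron (CMV-driven) were treated with compound for 2 days at 37C; corrected splicing was scored as total peak GFP intensity per well (488 nm excitation, 500-520 nm emission).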
# [19] = Cell Viability - LYMP2-001 (AID 921); note: nearly all actives have a fitted effect of over 70% in size
# Method in brief: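 Cellular ATP loss read by luciferase luminescence after 24 h compound exposure at 37 C in complete medium. LYMP2-001 lymphoblastoid cells, 2500/well; qHTS concentration-response data fitted with Hill equation for AC50.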
# [20] = Confirmation and Secondary Assay for Modulators of Hemoglobin Beta Chain Splicing at IVS2 705 locus (AID 930);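 note: HeLa cells stably expressing the EGFP-705 splicing reporter; GFP fluorescence per well restored by corrected splicing of the IVS2-705 intron in EGFP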
# Method in brief: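 Per-well GFP, captured at 1 x 8 µm resolution with 488 nm excitation, served as the read-out for HeLa EGFP-705 cells incubated 2 days with test compound versus DMSO.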
# [21] = MultiTox-Fluor Cytotoxicity Assay - LYMP1-001 - Dead Cells (AID 946)
# Method in brief: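 Seed 2500 LYMP1-001 cells/well, incubate 5 hr at 37 C; add compound, 16 hr at 37 C; add MultiTox-Fluor reagent, 60 min RT; read dead-cell fluorescence Ex/Em=485/520. Normalize to DMSO and 15 uM tetraoctylammonium bromide.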
# [22] = MultiTox-Fluor Cytotoxicity Assay - LYMP1-001 - Live Cells (AID 947)
smiles,measurement,setting,value
Oc1c(Cl)c(Cl)c(Cl)c(Cl)c1Cl,Potency,[1],> 92 µM
same,Potency,[2],47.6 µM (active)
same,Potency,[3],> 92 µM
same,outcome,[4],inactive
same,"activity change, negative = cytotoxicity",[5],-109% (active)
same,outcome,[6],inactive
same,outcome,[7],inactive
same,outcome,[8],inactive
same,outcome,[9],inactive
same,outcome,[10],inactive
same,outcome,[11],inactive
same,outcome,[12],inactive
same,outcome,[13],inactive
same,outcome,[14],inactive
same,outcome,[15],inactive
same,outcome,[16],inactive
same,outcome,[17],inactive
same,Potency,[18],inactive
same,outcome,[19],inactive
same,outcome,[20],inactive
same,Potency,[21],inactive
same,outcome,[22],inactive
